# Among all 300,000 compounds or so, about 37,000 (12%) were called active. Shown is part of a subset that was picked to be rich in actives. Values without a mark were called inactive. Cut-off read from the data, not from the text of the source: active = max response mostly above about 13% (no sharp cut-off); inactive = mostly below about 14%.
# Experiment: Cycloheximide Counterscreen for Small Molecule Inhibitors of Shiga Toxin; note: read at 38.3 µM for the half of the compounds with a filed dose; 0% is about no effect
# Details: cell reporter, cycloheximide protein synthesis inhibition counterscreen; stronger effect = higher value
row,Compound,max response
1,O=C(O)c1ccc(-n2nc(-c3ccccc3)c3ccccc3c2=O)cc1,15%
2,COc1c(O)c2c(=O)cc(OC)c3c4c(OC)cc(=O)c5c(O)c(OC)c6c(c(c1C[C@@](C)(O)[C@H]6C(C)=O)c23)c54,2.19%
3,Cc1cc(C(=O)OCC(=O)Nc2nnc(C(C)C)s2)c2ccccc2n1,-2.56%
4,O=C1C2C3C=CC(C4CC34)C2C(=O)N1c1nccs1 (stereo unspecified),-4.99%
5,CC(=O)Oc1cccc(N2C(=O)C3CC=C(Cl)CC3C2=O)c1 (stereo unspecified),-3.93%
6,CCN(CC)c1ccc(/C=N/Nc2nc(C)cc(C)n2)c(O)c1,22.2% (active)
7,CCOC(=O)c1ccc(NC(=O)c2cc(=O)[nH]c3ccccc23)cc1,-2%
8,CCCn1c2ccccc2c2cnn(CC(=O)NCCCN3CCCCC3CC)c(=O)c21 (stereo unspecified),-4.88%
9,Cc1nn(Cc2ccccc2)c(C)c1NS(=O)(=O)c1ccccc1,5.29%
10,CCOC(=O)n1c(SCC(=O)N(CC)CC)nc2ccccc21,0.246%
11,COc1ccc(-c2c(C(C)=O)c(C)nc3sc4c(=O)n(-c5ccc(C)cc5)nnc4c23)cc1,-1.79%
12,Cc1ccc(COc2ccc(/C=N/NC(=O)CN3CCCCC3)cc2)cc1,32.7% (active)
13,CN(C)CCCNC(=S)N1CCC(c2nc3ccccc3[nH]2)CC1,-2.52%
14,CCCc1ccc(OCC(=O)NNC(=S)NC(=O)c2ccco2)cc1,-2.62%
15,CC(C)c1cc(C(=O)N/N=C/c2ccoc2)c(O)c(C(C)C)c1,6.52%
16,O=C(Nc1ccc(C(=O)NCc2ccccc2Cl)cc1)C1=CSCCO1,31.9% (active)
17,CCCCN(CCCC)CCCNC(=O)CN1C(=O)COc2ccc(S(=O)(=O)N3CCC(C)CC3)cc21,-3.42%
18,O=C1CSc2ccc(S(=O)(=O)NCc3ccccc3)cc2N1,7.11%
19,CCS(=O)(=O)n1nc(-c2ccccc2)nc1SCc1ccccc1,62.5% (active)
20,CCc1ccc(C(=O)NC(=S)Nc2ccccc2N2CCOCC2)cc1,12.1%
21,O=C(OCC(=O)N1CCN(C(=O)c2ccco2)CC1)c1ccccc1Cc1ccccc1,34.9%
22,Cc1c(C=O)c2ccccn2c1C(=O)c1ccncc1,-6.15%
23,O=C(Cc1ccccn1)c1ccc(O)cc1O,-6.13%

row,Compound,max response
1,NC(=O)COC(=O)c1ccc2c(c1)C(=O)N(Cc1ccco1)C2=O,-3.87%
2,Cc1ncn2cc(-c3ccc(Cl)cc3Cl)[nH]c(=O)c12,8.02%
3,O=C(O)c1ccc(NS(=O)(=O)c2ccc3c(c2)C(=O)c2cc(S(=O)(=O)Nc4ccc(C(=O)O)cc4)ccc2-3)cc1,12.6%
4,COc1cc(NC(=O)CSc2ccc(-c3cccnc3)nn2)cc(OC)c1,-2.34%
5,COc1ccc([N+](=O)[O-])cc1C1NN=C(c2cccc3ccccc23)S1 (stereo unspecified),-2.19%
6,COc1ccc(-c2cc(=O)oc3cc(OCC(=O)N(C)C4CCS(=O)(=O)C4)ccc23)cc1 (stereo unspecified),3.93%
7,CCOc1ccc(NC(=S)NC(=O)/C=C/c2ccc(OC)cc2)c([N+](=O)[O-])c1,9.22%
8,COc1ccc(S(=O)(=O)NCCc2cc3ccc(C)c(C)c3[nH]c2=O)cc1,-6.24%
9,CNC(=O)c1ccsc1NC(=O)c1ccc(S(=O)(=O)N2CCc3ccccc32)cc1,-2.6%
10,O=C(N/N=C/c1ccccn1)c1ccc(S(=O)(=O)N2CCCCCC2)cc1,73.8% (active)
11,CNC(=S)NNC(=O)c1sccc1OCc1ccccc1,-0.196%
12,CCOc1ccc(N2C(=O)/C(=C/c3ccc(C)o3)N(C)C2=S)cc1,-2.62%
13,CC1CCCCN1CCCNc1ccc(C(CC(N)=O)NC(=O)c2ccccc2)cc1[N+](=O)[O-] (stereo unspecified),-1.02%
14,Cc1cccc(OCCC(=O)Nc2ccccc2C(N)=O)c1,12.6%
15,CCN(CC)Cc1c(C(=O)N/N=C/c2cccc(OCc3ccc(F)cc3)c2)nnn1-c1nonc1N,8.82%
16,Cc1cccc(OCC(O)Cn2c(N3CCCCC3)nc3c2c(=O)[nH]c(=O)n3C)c1 (stereo unspecified),14.8%
17,CC(=O)c1cc2c(cc1NC(=O)Cn1nc(-c3ccc(F)cc3)ccc1=O)OCO2,0.865%
18,O=[N+]([O-])c1ccc2nc(-c3ccccn3)[nH]c2c1,51% (active)
19,CC(=O)NC(Cc1c[nH]c2ccccc12)C(=O)NCCc1ccccc1 (stereo unspecified),-4.02%
20,Cc1ccc(S(=O)(=O)NCCC(=O)Nc2ccc(C)c(Cl)c2)cc1C,-4.03%
21,CCNC(=O)N1CCCC(C(=O)c2ccc(-c3ccccc3)cc2)C1 (stereo unspecified),35% (active)
22,Cn1cc(S(=O)(=O)Nc2ccc(Cl)cc2Cl)c(=O)n(C)c1=O,-2.38%
23,CCn1c(SCC(=O)Nc2ccc3c(c2)OCCO3)nnc1-c1ccncc1,2.74%

# From PubChem BioAssay AID2314 (National Center for Advancing Translational Sciences (NCATS), 2010)
